“And” between values parts separate entries of the source, which are not always exact repeats. Identical values can stand only once. The source made the active and inactive calls. Unless noted, calls come from the whole dose curve; as a rule, active = well fitted curve in the direction sought with a large enough effect in the repeat runs; inconclusive = weak or mixed curves; inactive = no such curve, though single readings can be large; an effect the other way counts as inactive or inconclusive.
Assays:
[1] = qHTS assay to identify small molecule antagonists of the thyroid receptor (TR) signaling pathway (AID 743065); note: nearly all actives have a fitted effect of over 55% in size; note: potency is the fitted concentration of half-maximal effect
Summary of the method: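 GH3.TRE-Luc rat pituitary cells (two TREs driving luciferase) were dosed with compound, then stimulated with 1 nM T3 (final) for 23.5 h at 37 C. ONE-Glo luminescence was the read-out, with CellTiter-Fluor fluorescence as the cytotoxicity counter-screen.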

[2] = system: thyroid hormone receptor (rat, GH3 cells); assay: qHTS assay to identify small molecule agonists of the thyroid receptor (TR) signaling pathway (AID 743066; calls by dose curve)
[3] = qHTS assay to identify small molecule antagonists of the estrogen receptor alpha (ER-alpha) signaling pathway - cell viability counter screen (AID 743074; calls by dose curve; note: nearly all actives have a fitted effect of over 45% in size)
[4] = target: Estrogen receptor (Homo sapiens) (UniProt P03372); assay: qHTS assay to identify small molecule agonists of the estrogen receptor alpha (ER-alpha) signaling pathway (AID 743075; calls by dose curve)
Estrogen receptor (Homo sapiens), sequence (P03372 whole entry, looked up): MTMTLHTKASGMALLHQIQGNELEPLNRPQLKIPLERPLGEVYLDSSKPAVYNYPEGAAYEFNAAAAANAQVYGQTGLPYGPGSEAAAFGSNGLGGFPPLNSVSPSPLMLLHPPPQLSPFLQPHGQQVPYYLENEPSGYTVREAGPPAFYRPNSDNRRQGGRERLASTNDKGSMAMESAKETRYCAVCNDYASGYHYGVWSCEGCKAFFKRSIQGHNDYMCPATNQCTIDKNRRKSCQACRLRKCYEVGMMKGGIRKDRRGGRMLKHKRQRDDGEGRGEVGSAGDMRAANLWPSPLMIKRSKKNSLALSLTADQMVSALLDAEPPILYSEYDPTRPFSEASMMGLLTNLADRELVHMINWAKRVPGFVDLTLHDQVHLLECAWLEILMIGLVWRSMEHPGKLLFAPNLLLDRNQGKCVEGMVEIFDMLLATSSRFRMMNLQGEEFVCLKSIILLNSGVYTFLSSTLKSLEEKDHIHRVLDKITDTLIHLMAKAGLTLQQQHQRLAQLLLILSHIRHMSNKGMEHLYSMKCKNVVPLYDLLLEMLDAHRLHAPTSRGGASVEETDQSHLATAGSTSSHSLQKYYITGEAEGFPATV

[5] = target: Estrogen receptor (Homo sapiens) (UniProt P03372); assay: qHTS assay to identify small molecule agonists of the estrogen receptor alpha (ER-alpha) signaling pathway using the BG1 cell line (AID 743079); note: nearly all actives have a fitted effect of over 20% in size
[6] = qHTS assay to identify small molecule antagonists of the estrogen receptor alpha (ER-alpha) signaling pathway using the BG1 cell line (AID 743080; calls by dose curve;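 note: BG1 cells stimulated with 17beta-estradiol alongside compound; nearly all actives have a fitted effect of over 25% in size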; note: potency is the fitted concentration of half-maximal effect)
Summary of the method: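 BG1Luc4E2, endogenous ER-alpha, 4xERE-luc; 5 d charcoal-stripped FBS, phenol red free; 24 h plating; cpd + 17beta-estradiol 21.5 h, 37 C/5% CO2; CellTiter-Fluor viability 30 min, then ONE-Glo luciferase 30 min RT.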

[7] = qHTS assay to identify small molecule antagonists of the estrogen receptor alpha (ER-alpha) signaling pathway using the BG1 cell line - cell viability counter screen (AID 743081);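 note: compound given together with 17beta-estradiol as the ER stimulus; series mostly up to about 70 µM; nearly all actives have a fitted effect of over 45% in size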
Aromatase (Homo sapiens) = Aromatase (Homo sapiens) (UniProt P11511); assay: qHTS assay to identify aromatase inhibitors (AID 743083); note: nearly all actives have a fitted effect of over 55% in size; note: potency is the fitted concentration of half-maximal effect
Aromatase (Homo sapiens), sequence (P11511 whole entry, looked up): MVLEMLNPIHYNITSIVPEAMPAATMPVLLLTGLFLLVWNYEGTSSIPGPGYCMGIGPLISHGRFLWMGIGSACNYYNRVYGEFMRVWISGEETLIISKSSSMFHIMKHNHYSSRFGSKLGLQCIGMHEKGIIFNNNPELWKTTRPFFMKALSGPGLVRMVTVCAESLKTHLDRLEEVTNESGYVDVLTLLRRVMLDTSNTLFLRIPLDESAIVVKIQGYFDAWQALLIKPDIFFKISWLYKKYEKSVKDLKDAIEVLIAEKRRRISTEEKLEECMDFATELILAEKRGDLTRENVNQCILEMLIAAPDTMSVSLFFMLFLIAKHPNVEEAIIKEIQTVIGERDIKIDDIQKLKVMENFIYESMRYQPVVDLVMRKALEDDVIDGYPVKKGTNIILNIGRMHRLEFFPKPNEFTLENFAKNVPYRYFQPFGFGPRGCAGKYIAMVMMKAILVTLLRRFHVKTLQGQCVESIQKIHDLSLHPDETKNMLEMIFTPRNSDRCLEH

[8] = qHTS assay to identify aromatase inhibitors - cell viability counter screen (AID 743084);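 note: cells stimulated with testosterone during compound exposure; nearly all actives have a fitted effect of over 55% in size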; note: potency is the fitted concentration of half-maximal effect
[9] = target: Aryl hydrocarbon receptor (Homo sapiens) (UniProt P35869); assay: qHTS assay to identify small molecule that activate the aryl hydrocarbon receptor (AhR) signaling pathway (AID 743085); note: nearly all actives have a fitted effect of over 15% in size; note: potency is the fitted concentration of half-maximal effect;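 for activation: HG2L7.5c1 human HepG2 liver cells with stably integrated DRE-driven firefly reporter; series mostly up to about 70 µM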
Aryl hydrocarbon receptor (Homo sapiens), sequence (P35869 whole entry, looked up): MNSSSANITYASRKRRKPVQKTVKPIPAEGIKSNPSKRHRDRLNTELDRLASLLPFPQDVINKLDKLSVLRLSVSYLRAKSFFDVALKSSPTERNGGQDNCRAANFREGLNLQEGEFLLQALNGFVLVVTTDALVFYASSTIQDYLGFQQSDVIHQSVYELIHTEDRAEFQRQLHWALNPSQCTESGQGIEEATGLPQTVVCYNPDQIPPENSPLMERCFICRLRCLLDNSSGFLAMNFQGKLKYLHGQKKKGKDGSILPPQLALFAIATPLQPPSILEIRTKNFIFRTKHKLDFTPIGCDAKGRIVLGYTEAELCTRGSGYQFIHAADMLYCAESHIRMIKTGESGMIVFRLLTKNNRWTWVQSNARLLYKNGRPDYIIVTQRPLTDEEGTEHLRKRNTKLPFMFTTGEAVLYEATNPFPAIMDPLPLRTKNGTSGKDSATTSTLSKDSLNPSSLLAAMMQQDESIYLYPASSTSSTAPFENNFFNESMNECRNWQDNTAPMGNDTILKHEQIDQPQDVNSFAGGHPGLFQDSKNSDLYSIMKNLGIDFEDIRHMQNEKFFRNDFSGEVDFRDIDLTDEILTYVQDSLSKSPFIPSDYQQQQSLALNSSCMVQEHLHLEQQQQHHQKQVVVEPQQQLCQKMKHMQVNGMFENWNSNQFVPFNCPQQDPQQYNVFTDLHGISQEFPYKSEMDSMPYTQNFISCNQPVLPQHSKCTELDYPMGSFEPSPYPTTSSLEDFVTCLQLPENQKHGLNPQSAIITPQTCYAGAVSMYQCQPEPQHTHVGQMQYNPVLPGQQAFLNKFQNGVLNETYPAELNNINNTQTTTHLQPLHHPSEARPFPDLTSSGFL
Summary of the method: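 Measured in HG2L7.5c1 cells: CellTiter-Fluor signal (30 min incubation, 37C) for viability, then luciferase luminescence (30 min, room temperature). Compound contact time was 24 h at 37C, following a 5 h pre-incubation.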

[10] = target: Peroxisome proliferator-activated receptor gamma (Homo sapiens) (UniProt P37231); assay: qHTS assay to identify small molecule agonists of the peroxisome proliferator-activated receptor gamma (PPARg) signaling pathway (AID 743094; active = well fitted activation curve with a large enough effect in the signal ratio in the repeat runs, not every such curve was filed as active; inconclusive = weak or mixed curves, or effect the other way; inactive = no such curve, though single readings can be large or run the other way; the % refers to the signal ratio)
Peroxisome proliferator-activated receptor gamma (Homo sapiens), sequence (P37231 whole entry, looked up): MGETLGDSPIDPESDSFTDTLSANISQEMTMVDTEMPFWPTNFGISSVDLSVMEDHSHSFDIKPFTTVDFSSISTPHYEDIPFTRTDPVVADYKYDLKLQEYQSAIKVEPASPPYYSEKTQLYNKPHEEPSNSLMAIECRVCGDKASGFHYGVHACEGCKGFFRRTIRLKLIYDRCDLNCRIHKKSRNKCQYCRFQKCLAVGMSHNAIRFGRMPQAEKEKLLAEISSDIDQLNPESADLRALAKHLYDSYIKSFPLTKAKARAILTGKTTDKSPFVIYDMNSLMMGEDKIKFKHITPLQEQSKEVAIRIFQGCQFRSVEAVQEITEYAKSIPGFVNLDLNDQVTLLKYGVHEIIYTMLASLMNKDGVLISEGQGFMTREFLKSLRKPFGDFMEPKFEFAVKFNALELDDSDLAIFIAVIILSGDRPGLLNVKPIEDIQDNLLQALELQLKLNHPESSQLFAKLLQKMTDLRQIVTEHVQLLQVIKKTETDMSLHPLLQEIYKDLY
Summary of the method: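 Reporter activation was scored by fluorescence of cleaved LiveBLAzer B/G substrate (1 h, room temperature) in PPARg-bla HEK293H cells previously treated 17 h at 37C with DMSO-dissolved compounds.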

[11] = target: Peroxisome proliferator-activated receptor gamma (Homo sapiens) (UniProt P37231); assay: qHTS assay to identify small molecule antagonists of the peroxisome proliferator-activated receptor gamma (PPARg) signaling pathway (AID 743191; calls by dose curve; note: nearly all actives have a fitted effect of over 30% in size; note: potency is the fitted concentration of half-maximal effect)
Summary of the method: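 GeneBLAzer PPARg UAS-bla HEK293H cells, 5 h post-plating, exposed to compounds 17 h at 37C. LiveBLAzer B/G FRET substrate added for 1 h at room temperature; beta-lactamase reporter read by fluorescence intensity.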

[12] = qHTS assay to identify small molecule antagonists of the peroxisome proliferator-activated receptor gamma (PPARg) signaling pathway - cell viability counter screen (AID 743194); conditions: Potency: co-treated with 50 nM rosiglitazone; note: nearly all actives have a fitted effect of over 55% in size; note: potency is the fitted concentration of half-maximal effect
Summary of the method: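 Cytotoxicity counter screen in PPARg-bla HEK293H cells, same wells as reporter assay. Compounds plus 50 nM rosiglitazone (final) for 17 h at 37 C, then viability read by CellTiter-Glo luminescence.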

[13] = qHTS assay for small molecule agonists of the antioxidant response element (ARE) signaling pathway (AID 743202; active = well fitted activation curve with a large enough effect in the signal ratio in the repeat runs, not every such curve was filed as active; inconclusive = weak or mixed curves, or effect the other way; inactive = no such curve, though single readings can be large or run the other way; the % refers to the signal ratio; note: potency is the fitted concentration of half-maximal effect)
Summary of the method: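 HepG2 ARE-bla cells; 16 h treatment at 37 C; FRET-based beta-lactamase fluorescence read after 2 h substrate incubation at room temperature.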

[14] = qHTS assay for small molecule agonists of the antioxidant response element (ARE) signaling pathway - cell viability counter screen (AID 743203; calls by dose curve; note: nearly all actives have a fitted effect of over 55% in size; note: potency is the fitted concentration of half-maximal effect)
Summary of the method: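 Viability counter screen: stably transfected ARE-bla HepG2 line, 16 hrs compound exposure at 37C/5% CO2, ATP-based CellTiter-Glo luminescence measured in the reporter wells.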

[15] = qHTS assay for small molecule activators of the heat shock response signaling pathway (AID 743210; active = well fitted activation curve with a large enough effect in the signal ratio in the repeat runs, with a control signal flat, not every such curve was filed as active; inconclusive = weak or mixed curves; the % refers to the signal ratio;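 note: HeLa cells with beta-lactamase reporter driven by heat shock elements; series mostly up to about 63 µM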)
Summary of the method: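 Following overnight attachment, HSE-bla HeLa cells received test compounds for 5 h at 37 C; beta-lactamase activity was then detected via FRET substrate fluorescence.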

[16] = qHTS assay to identify small molecule agonists of the peroxisome proliferator-activated receptor delta (PPARd) signaling pathway - cell viability counter screen (AID 743211); note: nearly all actives have a fitted effect of over 55% in size; note: potency is the fitted concentration of half-maximal effect
Summary of the method: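 Following 5 h plating at 37 C and 5% CO2, PPARd UAS-bla HEK293H cells took up test compounds for 17 h. Viability was quantified by luminescence 30 min after CellTiter-Glo addition at room temperature.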

[17] = qHTS assay to identify small molecule that activate the aryl hydrocarbon receptor (AhR) signaling pathway - cell viability counter screen (AID 743086); note: nearly all actives have a fitted effect of over 45% in size; note: potency is the fitted concentration of half-maximal effect
Summary of the method: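 HepG2-AhR-luc (HG2L7.5c1) cells, 4000/well, treated 24 h at 37 C with compound; viability measured as CellTiter-Fluor fluorescence after 30 min in the same wells as the luciferase read.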

[18] = qHTS assay for small molecule activators of the heat shock response signaling pathway - cell viability counter screen (AID 743209); note: nearly all actives have a fitted effect of over 50% in size
Summary of the method: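 Viability of HSE-bla HeLa cells is measured with CellTiter-Glo in the wells already used for the reporter read. Compound exposure lasts 5 h at 37 C, and luminescence is read after 30 min at room temperature.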

[19] = target: Estrogen receptor (Homo sapiens) (UniProt P03372); assay: qHTS assay to identify small molecule antagonists of the estrogen receptor alpha (ER-alpha) signaling pathway (AID 743069; active = well fitted curve in the direction sought with a large enough effect in the signal ratio in the repeat runs, not every such curve was filed as active; inconclusive = weak or mixed curves, or effect the other way; inactive = no such curve, though single readings can be large or run the other way; the % refers to the signal ratio; note: potency is the fitted concentration of half-maximal effect)
Summary of the method: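 In this cell-based reporter format, GripTite HEK293 cells harbouring ER-alpha-UAS-bla were grown overnight with 2% charcoal-stripped FBS, dosed with DMSO-dissolved compounds, then challenged with 17beta-estradiol. After 18 hr at 37C, beta-lactamase activity was detected by FRET fluorescence.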

Measured: Potency

CCc1ccc(C(=O)NN(C(=O)c2cc(C)cc(C)c2)C(C)(C)C)cc1
active: [8] 6.86 µM | [13] 61.1 µM
not listed: [17] | [18] | [19]
inactive: all other assays above

OC(c1ccc(Cl)cc1)(c1ccc(Cl)cc1)c1cccnc1
inactive: [2] | [3] | [4] | [6] | [7] | [8] | [9] | [17]
active: [1] 54.5 µM | [14] 61.1 µM | [16] 54.9 µM

[CH3][Sn]([CH3])([Cl])[Cl]
active: [1] 55.4 µM and 68.6 µM | [13] 34.4 µM
not listed: [4] | [5] | [6] | [11] | [15] | [16] | [19]
inactive: all other assays above

C[N+](C)(C)CCCl
not listed: [4] | [10] | [11]
inactive: all other assays above

CCCN(CCC)c1c([N+](=O)[O-])cc(S(C)(=O)=O)cc1[N+](=O)[O-]
not listed: [5] | [15] | [19]
inactive: all other assays above

O=C(Nc1ccccc1)Nc1cnns1
active: [1] 61.1 µM | [6] 68.5 µM
not listed: [5] | Aromatase (Homo sapiens) | [9] | [13] | [17] | [19]
inactive: all other assays above

O=C1c2ccccc2C(=O)C1C(=O)C(c1ccccc1)c1ccccc1
active: [9] 29.8 µM
not listed: [4] | [5] | [6] | [11] | [12] | [13] | [16] | [19]
inactive: all other assays above

c1ccoc1
not listed: [5] | [11] | [19]
inactive: all other assays above

COP(=O)(OC)O/C(=C/Cl)c1cc(Cl)c(Cl)cc1Cl
inactive: [2] | [7] | [8] | [9] | [17] | [14] | [18] | [15]
active: [1] 28.8 µM | [19] 16.4 µM [inconclusive] | Aromatase (Homo sapiens) 40.7 µM | [13] 5.75 µM

OCCCBr
active: [1] 61.1 µM
not listed: [3] | [7] | [9] | [11] | [13] | [14] | [18]
inactive: all other assays above

O=C(Nc1ccccc1)Nc1ccnc(Cl)c1
inactive: [2] | [3] | [4] | [7] | [15] | [16]
active: [1] 27.3 µM | [19] 13.8 µM [inconclusive] | Aromatase (Homo sapiens) 54.5 µM

IC(I)=C(I)I
active: [1] 6.11 µM | [6] 9.69 µM | Aromatase (Homo sapiens) 6.86 µM | [8] 15.4 µM | [17] 43.3 µM | [12] 9.77 µM | [14] 6.11 µM | [16] 9.77 µM
inactive: [2] | [3] | [4] | [7]

CN1C(=O)NC(=O)C(C)(C2=CCCCC2)C1=O (stereo not drawn)
not listed: [4] | [5] | [6] | [11] | [19]
inactive: all other assays above

O=S(=O)(Cl)c1ccccc1
not listed: [4] | [5] | [6] | [19]
inactive: all other assays above

COc1nn(CSP(=S)(OC)OC)c(=O)s1
active: [1] 68.6 µM | Aromatase (Homo sapiens) 61.1 µM | [8] 68.6 µM | [11] 49 µM
inactive: [2] | [19] | [4] | [5] | [6] | [7] | [17] | [14] | [16]
